One sequence from publication PMC7862700, “An all-to-all approach to the identification of sequence-specific readers for epigenetic DNA modifications on cytosine” can be followed below.

Common to all, as to assay: DAPPL (digital affinity profiling via proximity ligation, sequencing); 10 mM Tris-HCl pH 7.5, 50 mM NaCl, 1 mM DTT, 4% glycerol, room temperature, 30 min; GST-TFs on glutathione beads, 16-mer random dsDNA library, 0.1% formaldehyde crosslink after washing; high values mean tight binding
The target of one test is T1, FEV (Homo sapiens, UniProt Q99581 1-238).
T1 sequence: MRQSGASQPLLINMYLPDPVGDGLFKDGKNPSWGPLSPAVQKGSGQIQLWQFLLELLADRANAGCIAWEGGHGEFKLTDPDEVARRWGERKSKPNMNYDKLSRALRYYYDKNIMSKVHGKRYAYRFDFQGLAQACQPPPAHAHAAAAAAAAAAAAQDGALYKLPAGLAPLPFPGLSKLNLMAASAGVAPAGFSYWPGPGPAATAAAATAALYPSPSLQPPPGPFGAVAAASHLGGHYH
The settings on record: protein: recombinant; tags: N-terminal GST; dsDNA, one strand shown. Summed up:
(§1)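 Binding signal is defined as a hexamer's read frequency for one factor over its frequency for the tag-only sample. To obtain reads, GST-fused human transcription factors were expressed in yeast, captured on glutathione beads, barcoded with DNA and pooled with that sample. Pools met 200 nmole of a 16-mer random double-stranded DNA library in Tris/NaCl/DTT/glycerol buffer for 30 min at room temperature before washing, 0.1% formaldehyde crosslinking, proximity ligation (BsaI/T4 ligase, 1 h, 37 °C), PCR and Illumina NextSeq500 sequencing.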

Another test deals with ETV5 (Homo sapiens, UniProt P41161 1-510). The settings on record: protein: recombinant; tags: N-terminal GST; dsDNA, one strand shown. In a few lines: as §1
Chain of ETV5 (P41161 whole entry): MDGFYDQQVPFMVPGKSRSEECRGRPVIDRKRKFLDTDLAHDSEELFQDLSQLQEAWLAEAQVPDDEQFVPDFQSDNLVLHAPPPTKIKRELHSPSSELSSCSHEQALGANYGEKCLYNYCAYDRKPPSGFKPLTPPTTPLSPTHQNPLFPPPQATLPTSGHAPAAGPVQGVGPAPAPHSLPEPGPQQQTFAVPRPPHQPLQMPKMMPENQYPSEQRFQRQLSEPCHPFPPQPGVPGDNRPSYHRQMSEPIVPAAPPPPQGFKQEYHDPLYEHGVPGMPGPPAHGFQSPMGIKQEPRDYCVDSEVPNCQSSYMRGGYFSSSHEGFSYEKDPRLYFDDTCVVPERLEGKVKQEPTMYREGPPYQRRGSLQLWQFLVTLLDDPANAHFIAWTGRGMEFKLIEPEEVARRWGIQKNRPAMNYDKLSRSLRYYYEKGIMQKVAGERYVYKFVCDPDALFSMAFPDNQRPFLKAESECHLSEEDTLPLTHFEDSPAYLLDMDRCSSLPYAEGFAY
The next test addresses HSF1 (Homo sapiens, UniProt Q00613 1-529). As to conditions: protein: recombinant; tags: N-terminal GST; chain copies: 3; dsDNA, one strand shown. Summed up:
as §1

A further test addresses T2, SPIC (Homo sapiens, UniProt Q8N5J4 1-248).
T2 sequence: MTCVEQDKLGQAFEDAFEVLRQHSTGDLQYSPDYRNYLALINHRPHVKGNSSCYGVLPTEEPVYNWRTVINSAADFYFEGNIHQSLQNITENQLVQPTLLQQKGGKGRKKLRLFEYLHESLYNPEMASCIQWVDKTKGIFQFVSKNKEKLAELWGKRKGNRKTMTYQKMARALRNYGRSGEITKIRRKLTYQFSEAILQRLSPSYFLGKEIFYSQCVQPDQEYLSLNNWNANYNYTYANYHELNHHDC
As to conditions: protein: recombinant; tags: N-terminal GST; dsDNA, one strand shown. In a few lines:
as §1

The target in a further test is ELF4 (Homo sapiens, UniProt Q99607 1-663). As to conditions: protein: recombinant; tags: N-terminal GST; dsDNA, one strand shown. In a few lines: as §1
Chain of ELF4 (Q99607 whole entry): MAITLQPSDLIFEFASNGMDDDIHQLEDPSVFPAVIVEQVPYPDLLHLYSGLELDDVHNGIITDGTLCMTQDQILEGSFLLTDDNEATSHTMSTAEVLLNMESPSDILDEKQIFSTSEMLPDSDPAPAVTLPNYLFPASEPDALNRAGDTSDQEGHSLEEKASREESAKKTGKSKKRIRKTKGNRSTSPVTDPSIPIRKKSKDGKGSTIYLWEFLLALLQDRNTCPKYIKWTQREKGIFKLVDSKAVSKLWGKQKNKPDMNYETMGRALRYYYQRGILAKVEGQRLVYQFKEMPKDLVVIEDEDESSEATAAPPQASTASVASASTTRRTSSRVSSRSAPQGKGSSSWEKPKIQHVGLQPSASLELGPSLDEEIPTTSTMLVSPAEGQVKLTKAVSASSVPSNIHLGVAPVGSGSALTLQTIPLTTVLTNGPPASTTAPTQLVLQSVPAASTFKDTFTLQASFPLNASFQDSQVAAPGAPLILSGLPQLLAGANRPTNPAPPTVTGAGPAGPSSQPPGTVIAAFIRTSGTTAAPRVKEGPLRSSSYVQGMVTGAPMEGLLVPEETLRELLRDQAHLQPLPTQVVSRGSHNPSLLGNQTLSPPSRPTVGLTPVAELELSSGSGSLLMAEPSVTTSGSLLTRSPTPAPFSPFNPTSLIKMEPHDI
For the next test, the target named is T3, ELK4 (Homo sapiens, UniProt P28324-2 1-405).
T3 sequence: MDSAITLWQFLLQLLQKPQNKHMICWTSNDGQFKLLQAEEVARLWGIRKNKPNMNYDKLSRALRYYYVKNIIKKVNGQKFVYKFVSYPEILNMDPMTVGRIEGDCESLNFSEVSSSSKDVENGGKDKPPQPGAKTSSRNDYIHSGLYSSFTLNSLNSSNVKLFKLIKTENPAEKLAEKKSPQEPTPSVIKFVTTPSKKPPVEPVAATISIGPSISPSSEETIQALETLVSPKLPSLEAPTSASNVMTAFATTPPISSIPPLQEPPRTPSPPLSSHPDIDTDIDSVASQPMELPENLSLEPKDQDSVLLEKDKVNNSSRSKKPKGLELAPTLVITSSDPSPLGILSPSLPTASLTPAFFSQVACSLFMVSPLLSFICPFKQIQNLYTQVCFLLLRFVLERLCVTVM
The settings on record: protein: recombinant; tags: N-terminal GST; dsDNA, one strand shown. In a few lines: as §1

The target in another test is T4, ETV2 (Homo sapiens, UniProt O00321 1-342).
T4 sequence: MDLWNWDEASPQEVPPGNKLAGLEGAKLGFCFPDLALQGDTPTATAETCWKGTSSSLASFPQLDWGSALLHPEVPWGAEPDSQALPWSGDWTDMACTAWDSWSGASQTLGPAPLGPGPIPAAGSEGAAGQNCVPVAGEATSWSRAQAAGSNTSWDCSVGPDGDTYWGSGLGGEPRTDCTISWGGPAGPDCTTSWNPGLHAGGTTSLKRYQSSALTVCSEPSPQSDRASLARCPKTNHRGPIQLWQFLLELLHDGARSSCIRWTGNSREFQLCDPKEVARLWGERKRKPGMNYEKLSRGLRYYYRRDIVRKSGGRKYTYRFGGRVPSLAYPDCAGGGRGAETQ
The settings on record: protein: recombinant; tags: N-terminal GST; dsDNA, one strand shown. In a few lines:
as §1

The next test addresses T5, ELF3 (Homo sapiens, UniProt P78545 1-371).
T5 sequence: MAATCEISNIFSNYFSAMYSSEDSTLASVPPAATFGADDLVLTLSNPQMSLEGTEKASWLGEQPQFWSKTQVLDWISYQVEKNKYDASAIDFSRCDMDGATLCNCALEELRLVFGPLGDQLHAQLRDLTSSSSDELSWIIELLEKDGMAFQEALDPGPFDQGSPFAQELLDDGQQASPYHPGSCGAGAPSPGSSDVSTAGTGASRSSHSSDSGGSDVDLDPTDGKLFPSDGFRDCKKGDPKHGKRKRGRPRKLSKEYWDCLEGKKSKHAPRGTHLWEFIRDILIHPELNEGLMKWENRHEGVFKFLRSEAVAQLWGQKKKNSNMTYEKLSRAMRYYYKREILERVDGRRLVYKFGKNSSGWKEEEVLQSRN
The settings on record: protein: recombinant; tags: N-terminal GST; dsDNA, one strand shown. In a few lines:
as §1

The target of the next test is CRX (Homo sapiens, UniProt O43186 1-299). As to conditions: protein: recombinant; tags: N-terminal GST; dsDNA, one strand shown. In a few lines:
as §1

The next test deals with ETV1 (Homo sapiens, UniProt P50549 1-477). As to conditions: protein: recombinant; tags: N-terminal GST; dsDNA, one strand shown. Summed up:
as §1

For a further test, the target named is T6, ERF (Homo sapiens, UniProt P50548 1-548).
T6 sequence: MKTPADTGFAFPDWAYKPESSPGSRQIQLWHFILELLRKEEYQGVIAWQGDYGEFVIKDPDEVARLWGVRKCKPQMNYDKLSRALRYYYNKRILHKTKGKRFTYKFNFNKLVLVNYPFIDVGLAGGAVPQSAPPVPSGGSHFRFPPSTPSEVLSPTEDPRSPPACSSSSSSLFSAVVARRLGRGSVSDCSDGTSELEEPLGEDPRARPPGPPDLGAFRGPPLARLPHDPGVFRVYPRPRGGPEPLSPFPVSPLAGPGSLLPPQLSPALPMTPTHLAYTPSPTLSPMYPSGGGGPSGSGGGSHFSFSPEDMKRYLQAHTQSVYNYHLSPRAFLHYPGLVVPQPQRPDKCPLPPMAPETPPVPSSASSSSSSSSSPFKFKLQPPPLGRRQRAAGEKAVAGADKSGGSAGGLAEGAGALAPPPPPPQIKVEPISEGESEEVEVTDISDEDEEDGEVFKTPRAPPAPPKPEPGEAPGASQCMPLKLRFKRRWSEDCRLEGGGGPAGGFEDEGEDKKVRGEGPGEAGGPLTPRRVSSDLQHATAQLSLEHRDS
As to conditions: protein: recombinant; tags: N-terminal GST; dsDNA, one strand shown. Summed up:
as §1

The target of a further test is T7, ETV3L (Homo sapiens, UniProt Q6ZN32 1-361).
T7 sequence: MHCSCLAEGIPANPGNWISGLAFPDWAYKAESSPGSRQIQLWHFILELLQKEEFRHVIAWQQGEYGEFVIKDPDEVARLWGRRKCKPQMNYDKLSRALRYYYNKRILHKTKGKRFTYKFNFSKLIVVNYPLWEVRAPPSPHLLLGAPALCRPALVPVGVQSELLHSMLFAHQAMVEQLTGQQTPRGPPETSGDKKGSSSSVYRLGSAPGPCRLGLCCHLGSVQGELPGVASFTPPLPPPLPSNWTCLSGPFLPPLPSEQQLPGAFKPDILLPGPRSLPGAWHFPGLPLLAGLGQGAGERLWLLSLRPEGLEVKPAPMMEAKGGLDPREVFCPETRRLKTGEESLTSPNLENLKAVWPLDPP
As to conditions: protein: recombinant; tags: N-terminal GST; dsDNA, one strand shown. In a few lines: as §1

The next test addresses T8, ETS2 (Homo sapiens, UniProt P15036 1-469).
T8 sequence: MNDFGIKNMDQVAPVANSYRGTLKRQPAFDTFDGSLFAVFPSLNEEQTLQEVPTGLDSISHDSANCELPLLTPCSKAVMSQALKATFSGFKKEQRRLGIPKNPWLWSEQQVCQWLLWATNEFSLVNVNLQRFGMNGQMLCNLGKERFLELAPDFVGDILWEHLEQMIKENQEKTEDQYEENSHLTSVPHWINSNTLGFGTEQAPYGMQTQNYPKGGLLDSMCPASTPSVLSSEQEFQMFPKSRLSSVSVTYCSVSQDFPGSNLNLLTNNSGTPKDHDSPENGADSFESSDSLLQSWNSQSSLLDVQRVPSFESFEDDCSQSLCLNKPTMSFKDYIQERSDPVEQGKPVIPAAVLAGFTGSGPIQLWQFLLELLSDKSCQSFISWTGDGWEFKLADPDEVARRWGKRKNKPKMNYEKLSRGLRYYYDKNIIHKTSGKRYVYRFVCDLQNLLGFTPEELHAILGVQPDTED
The settings on record: protein: recombinant; tags: N-terminal GST; dsDNA, one strand shown. Summed up:
as §1

A further test has as its target T9, SPDEF (Homo sapiens, UniProt O95238 1-335).
T9 sequence: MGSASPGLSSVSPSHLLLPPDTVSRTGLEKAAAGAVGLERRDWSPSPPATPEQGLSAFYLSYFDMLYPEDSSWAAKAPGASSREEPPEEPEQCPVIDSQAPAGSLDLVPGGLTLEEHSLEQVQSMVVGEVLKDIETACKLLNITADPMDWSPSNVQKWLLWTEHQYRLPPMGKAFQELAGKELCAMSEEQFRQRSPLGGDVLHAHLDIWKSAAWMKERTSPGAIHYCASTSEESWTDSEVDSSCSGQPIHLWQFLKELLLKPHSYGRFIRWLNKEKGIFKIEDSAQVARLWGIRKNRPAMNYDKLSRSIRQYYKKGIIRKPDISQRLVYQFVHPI
As to conditions: protein: recombinant; tags: N-terminal GST; dsDNA, one strand shown. Summed up:
as §1

Another test has as its target T10, ETV7 (Homo sapiens, UniProt Q9Y603 1-341).
T10 sequence: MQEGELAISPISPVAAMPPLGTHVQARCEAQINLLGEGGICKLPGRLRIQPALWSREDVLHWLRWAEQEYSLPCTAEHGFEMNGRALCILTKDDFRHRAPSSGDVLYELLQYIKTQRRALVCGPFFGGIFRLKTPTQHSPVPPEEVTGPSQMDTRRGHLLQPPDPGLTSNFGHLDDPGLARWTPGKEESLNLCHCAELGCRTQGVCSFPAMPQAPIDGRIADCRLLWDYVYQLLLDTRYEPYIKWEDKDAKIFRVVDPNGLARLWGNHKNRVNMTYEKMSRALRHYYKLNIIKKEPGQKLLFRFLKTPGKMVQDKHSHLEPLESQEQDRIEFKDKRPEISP
As to conditions: protein: recombinant; tags: N-terminal GST; dsDNA, one strand shown. Summed up:
as §1

The target in a further test is T11, ELF5 (Homo sapiens, UniProt Q9UKW6-2 1-255).
T11 sequence: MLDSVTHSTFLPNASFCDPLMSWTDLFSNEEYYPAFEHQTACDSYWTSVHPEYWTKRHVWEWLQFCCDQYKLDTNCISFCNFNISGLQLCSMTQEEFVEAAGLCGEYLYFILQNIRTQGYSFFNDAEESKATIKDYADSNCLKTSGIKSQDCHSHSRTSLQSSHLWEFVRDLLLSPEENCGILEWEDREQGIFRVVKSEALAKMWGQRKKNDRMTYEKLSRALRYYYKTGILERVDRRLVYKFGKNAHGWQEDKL
The settings on record: protein: recombinant; tags: N-terminal GST; dsDNA, one strand shown. In a few lines: as §1

A further test deals with T12, ETV3 (Homo sapiens, UniProt P41162-2 1-143).
T12 sequence: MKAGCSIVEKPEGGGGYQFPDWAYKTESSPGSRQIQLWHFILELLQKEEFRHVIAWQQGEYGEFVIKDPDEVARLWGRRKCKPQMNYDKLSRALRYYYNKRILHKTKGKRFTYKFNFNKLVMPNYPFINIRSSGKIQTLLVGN
The settings on record: protein: recombinant; tags: N-terminal GST; dsDNA, one strand shown. Summed up:
as §1

A further test addresses ETV6 (Homo sapiens, UniProt P41212 1-452). The settings on record: protein: recombinant; tags: N-terminal GST; dsDNA, one strand shown. Summed up: as §1

Chain of HSF1 (Q00613 whole entry): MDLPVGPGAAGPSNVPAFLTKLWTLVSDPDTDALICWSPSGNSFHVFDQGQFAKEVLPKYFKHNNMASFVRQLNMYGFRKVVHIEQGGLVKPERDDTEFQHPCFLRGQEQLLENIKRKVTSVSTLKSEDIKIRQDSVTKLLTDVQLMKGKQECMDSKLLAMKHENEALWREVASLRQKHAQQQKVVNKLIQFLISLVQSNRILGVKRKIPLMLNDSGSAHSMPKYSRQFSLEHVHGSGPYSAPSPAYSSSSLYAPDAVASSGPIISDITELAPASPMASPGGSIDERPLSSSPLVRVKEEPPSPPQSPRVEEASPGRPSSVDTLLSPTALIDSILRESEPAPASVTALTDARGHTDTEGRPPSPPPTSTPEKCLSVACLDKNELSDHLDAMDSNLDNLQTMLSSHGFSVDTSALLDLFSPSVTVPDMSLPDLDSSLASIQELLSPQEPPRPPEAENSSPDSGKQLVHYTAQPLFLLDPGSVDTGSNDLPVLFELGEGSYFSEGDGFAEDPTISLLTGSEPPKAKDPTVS
Chain of CRX (O43186 whole entry): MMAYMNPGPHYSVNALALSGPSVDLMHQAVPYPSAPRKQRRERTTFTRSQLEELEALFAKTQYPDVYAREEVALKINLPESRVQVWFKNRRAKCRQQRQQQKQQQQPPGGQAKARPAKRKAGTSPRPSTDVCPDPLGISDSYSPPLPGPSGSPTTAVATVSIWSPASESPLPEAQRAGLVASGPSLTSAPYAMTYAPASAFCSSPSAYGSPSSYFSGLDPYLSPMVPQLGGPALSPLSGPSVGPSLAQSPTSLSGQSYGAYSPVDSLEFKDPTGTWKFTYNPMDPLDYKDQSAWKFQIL
Chain of ETV6 (P41212 whole entry): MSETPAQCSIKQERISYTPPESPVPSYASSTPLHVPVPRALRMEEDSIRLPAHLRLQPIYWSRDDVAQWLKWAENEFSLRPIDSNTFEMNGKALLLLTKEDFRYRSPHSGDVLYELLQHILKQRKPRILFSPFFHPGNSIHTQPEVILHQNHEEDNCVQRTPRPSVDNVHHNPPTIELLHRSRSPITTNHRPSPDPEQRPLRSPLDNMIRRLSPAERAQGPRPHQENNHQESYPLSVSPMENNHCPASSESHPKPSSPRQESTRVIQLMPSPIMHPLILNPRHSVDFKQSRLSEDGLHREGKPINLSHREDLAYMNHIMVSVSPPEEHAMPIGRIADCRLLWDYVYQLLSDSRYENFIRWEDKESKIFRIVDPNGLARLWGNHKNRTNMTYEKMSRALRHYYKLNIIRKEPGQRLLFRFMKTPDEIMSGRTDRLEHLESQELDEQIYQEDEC
Chain of ETV1 (P50549 whole entry): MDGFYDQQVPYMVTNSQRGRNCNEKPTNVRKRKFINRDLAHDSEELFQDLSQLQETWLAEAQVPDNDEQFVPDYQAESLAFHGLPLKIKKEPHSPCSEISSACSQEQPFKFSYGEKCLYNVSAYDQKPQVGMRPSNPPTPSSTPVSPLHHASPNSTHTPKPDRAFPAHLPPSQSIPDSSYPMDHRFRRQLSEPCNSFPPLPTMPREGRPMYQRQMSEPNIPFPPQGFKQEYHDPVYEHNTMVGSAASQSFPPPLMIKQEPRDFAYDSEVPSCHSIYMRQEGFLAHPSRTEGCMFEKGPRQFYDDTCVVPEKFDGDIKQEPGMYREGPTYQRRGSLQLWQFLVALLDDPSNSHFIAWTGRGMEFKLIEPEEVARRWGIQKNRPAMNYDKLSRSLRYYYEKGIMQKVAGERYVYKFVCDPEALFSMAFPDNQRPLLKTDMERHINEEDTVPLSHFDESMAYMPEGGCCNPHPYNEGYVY

Regarding TTTAAC, the binding signal with FEV is 1.09 fold enrichment (6-mer frequency, TF over GST control); with ETV5 it was 1.12 fold enrichment (6-mer frequency, TF over GST control); in the test with HSF1 it was 1.22 fold enrichment (6-mer frequency, TF over GST control); in the test with SPIC, 1.23 fold enrichment (6-mer frequency, TF over GST control); with ELF4 it was 1.14 fold enrichment (6-mer frequency, TF over GST control); in the test with ELK4, 1.13 fold enrichment (6-mer frequency, TF over GST control). Further, the binding signal with ETV2 was 1.24 fold enrichment (6-mer frequency, TF over GST control); with ELF3, 1.15 fold enrichment (6-mer frequency, TF over GST control); with CRX, 1.74 fold enrichment (6-mer frequency, TF over GST control); with ETV1, 1.18 fold enrichment (6-mer frequency, TF over GST control); in the test with ERF it was 1.28 fold enrichment (6-mer frequency, TF over GST control); in the test with ETV3L, 1.17 fold enrichment (6-mer frequency, TF over GST control). Besides, the binding signal was 1.16 fold enrichment (6-mer frequency, TF over GST control) with ETS2; 1.12 fold enrichment (6-mer frequency, TF over GST control) with SPDEF; 1.07 fold enrichment (6-mer frequency, TF over GST control) with ETV7; 1.11 fold enrichment (6-mer frequency, TF over GST control) in the test with ELF5; 1.21 fold enrichment (6-mer frequency, TF over GST control) with ETV3; 1.19 fold enrichment (6-mer frequency, TF over GST control) in the test with ETV6.
